Experimental data as given in the supplement of paper PMC11732987, “Enantioselective OTUD7B fragment discovery through chemoproteomics screening and high-throughput optimisation” (Communications Chemistry, 2025).

Experiments:
Assay in all cases: log2 ratio of Biotin-Ahx-Ub-VS probe labelling (fragment/DMSO); higher = less target engagement (more negative = stronger competition), active = hit call of the paper (q ≤ 0.05, log2 ratio ≤ -1)
Details in all cases: compound concentration: 200 uM; treatment time: 3 h
USP9X = USP9X (UniProt Q93008)
Procedure, shortened: (§1)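 HEK293T lysate, 495 µg per sample in Tris/CHAPS/IGEPAL buffer with protease inhibitors, was treated in triplicate with fragment at 200 µM or vehicle for 3 h and then with Biotin-Ahx-Ub-VS at 0.5 µM final for 1 h. Labelled DUBs were NeutrAvidin-enriched, digested with LysC and trypsin, and run by diaPASEF LC-MS/MS. Spectronaut label-free quantities were global-median-normalised, and values are average log2 fragment/vehicle ratios by unpaired t-test on proteins with ≥2 unique peptides.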

UniProt O00487 = biological target: UniProt O00487
Procedure, shortened: as §1

UniProt O00507 = biological target: UniProt O00507
Procedure, shortened: as §1

UniProt P51784 = biological target: UniProt P51784
Procedure, shortened: as §1

UniProt Q5T2D3 = biological target: T1, UniProt Q5T2D3
T1 sequence (whole entry): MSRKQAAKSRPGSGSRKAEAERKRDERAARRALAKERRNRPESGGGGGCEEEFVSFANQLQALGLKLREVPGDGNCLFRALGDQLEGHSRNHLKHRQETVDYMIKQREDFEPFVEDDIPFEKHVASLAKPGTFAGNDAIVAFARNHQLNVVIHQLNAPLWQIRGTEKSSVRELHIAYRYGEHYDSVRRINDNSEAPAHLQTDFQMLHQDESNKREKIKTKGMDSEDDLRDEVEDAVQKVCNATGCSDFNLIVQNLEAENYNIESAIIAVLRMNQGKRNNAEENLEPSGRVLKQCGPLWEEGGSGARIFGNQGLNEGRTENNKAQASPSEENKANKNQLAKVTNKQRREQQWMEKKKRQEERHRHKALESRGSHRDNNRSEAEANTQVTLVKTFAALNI
Procedure, shortened: as §1

UniProt Q8TE49 = biological target: T2, UniProt Q8TE49
T2 sequence (whole entry): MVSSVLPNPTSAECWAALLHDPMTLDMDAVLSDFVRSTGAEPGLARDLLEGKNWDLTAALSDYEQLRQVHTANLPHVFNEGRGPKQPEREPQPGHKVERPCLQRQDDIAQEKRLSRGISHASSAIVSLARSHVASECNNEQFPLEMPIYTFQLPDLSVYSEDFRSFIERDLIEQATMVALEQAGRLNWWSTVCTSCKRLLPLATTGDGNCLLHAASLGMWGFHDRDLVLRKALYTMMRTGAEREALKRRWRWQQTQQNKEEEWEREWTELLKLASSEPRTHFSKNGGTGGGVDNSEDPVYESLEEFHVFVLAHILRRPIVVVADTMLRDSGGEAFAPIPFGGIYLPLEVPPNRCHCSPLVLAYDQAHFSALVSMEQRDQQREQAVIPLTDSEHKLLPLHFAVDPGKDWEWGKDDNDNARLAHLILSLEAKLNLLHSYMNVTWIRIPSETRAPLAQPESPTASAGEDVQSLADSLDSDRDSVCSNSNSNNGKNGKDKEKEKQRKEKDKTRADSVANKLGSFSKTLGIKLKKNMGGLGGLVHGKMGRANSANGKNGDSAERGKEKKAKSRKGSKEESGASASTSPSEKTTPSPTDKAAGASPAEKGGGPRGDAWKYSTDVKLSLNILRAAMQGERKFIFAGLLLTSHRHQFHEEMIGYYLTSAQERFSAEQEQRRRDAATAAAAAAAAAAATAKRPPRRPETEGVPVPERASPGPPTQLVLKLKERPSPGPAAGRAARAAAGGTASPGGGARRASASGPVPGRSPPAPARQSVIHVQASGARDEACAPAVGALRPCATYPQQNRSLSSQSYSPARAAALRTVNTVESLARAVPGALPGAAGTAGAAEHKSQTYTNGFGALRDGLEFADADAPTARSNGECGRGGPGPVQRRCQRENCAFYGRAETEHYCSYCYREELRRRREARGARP
Procedure, shortened: as §1

UniProt Q9P2H5 = biological target: T3, UniProt Q9P2H5
T3 sequence (whole entry): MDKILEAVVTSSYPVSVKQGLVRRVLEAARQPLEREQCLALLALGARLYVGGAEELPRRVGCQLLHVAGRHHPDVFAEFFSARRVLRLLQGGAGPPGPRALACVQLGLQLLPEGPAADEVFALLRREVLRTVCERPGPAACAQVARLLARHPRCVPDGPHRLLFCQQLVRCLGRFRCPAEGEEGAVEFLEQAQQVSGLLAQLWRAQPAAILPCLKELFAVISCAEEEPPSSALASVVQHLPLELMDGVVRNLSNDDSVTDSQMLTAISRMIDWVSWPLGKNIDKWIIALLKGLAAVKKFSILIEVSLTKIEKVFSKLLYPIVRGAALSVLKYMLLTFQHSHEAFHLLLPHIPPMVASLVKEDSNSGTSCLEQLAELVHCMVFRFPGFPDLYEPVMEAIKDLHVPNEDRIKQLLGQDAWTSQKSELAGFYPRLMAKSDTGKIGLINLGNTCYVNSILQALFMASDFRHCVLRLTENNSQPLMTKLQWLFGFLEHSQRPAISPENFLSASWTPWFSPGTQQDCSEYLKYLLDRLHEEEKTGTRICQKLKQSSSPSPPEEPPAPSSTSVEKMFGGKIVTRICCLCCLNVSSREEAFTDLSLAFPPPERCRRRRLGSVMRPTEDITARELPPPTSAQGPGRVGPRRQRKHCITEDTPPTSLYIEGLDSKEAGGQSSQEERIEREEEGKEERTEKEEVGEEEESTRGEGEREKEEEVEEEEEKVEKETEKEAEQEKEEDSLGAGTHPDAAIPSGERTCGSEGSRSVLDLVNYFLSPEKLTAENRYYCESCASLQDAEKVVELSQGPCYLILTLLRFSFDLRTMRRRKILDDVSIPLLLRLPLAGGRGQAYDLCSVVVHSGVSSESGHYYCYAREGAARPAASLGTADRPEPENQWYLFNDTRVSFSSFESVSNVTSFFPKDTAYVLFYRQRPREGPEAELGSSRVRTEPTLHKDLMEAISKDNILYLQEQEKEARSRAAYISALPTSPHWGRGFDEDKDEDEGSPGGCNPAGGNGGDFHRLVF
Procedure, shortened: as §1

UniProt Q9UGI0 = biological target: T4, UniProt Q9UGI0
T4 sequence (whole entry): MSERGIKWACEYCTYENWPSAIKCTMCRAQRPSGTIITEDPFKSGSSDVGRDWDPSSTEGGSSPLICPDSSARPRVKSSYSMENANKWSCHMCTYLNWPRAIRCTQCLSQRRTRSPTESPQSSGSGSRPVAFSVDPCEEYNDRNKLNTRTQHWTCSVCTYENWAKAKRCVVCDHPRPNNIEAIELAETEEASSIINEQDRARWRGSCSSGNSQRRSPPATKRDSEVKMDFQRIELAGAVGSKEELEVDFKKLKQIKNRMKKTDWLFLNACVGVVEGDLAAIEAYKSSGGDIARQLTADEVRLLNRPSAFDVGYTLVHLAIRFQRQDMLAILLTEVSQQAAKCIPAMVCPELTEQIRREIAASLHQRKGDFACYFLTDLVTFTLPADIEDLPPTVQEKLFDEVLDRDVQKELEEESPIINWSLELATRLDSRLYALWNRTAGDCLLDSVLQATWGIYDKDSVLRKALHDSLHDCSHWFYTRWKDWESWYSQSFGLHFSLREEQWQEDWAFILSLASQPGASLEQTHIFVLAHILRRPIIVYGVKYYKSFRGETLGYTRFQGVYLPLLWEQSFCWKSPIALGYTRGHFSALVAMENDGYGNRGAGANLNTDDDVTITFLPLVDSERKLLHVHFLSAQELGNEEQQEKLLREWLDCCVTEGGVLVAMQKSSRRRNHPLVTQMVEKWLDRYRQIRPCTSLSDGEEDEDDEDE
Procedure, shortened: as §1

YOD1 = biological target: T5, YOD1 (UniProt Q5VVQ6)
T5 sequence (whole entry): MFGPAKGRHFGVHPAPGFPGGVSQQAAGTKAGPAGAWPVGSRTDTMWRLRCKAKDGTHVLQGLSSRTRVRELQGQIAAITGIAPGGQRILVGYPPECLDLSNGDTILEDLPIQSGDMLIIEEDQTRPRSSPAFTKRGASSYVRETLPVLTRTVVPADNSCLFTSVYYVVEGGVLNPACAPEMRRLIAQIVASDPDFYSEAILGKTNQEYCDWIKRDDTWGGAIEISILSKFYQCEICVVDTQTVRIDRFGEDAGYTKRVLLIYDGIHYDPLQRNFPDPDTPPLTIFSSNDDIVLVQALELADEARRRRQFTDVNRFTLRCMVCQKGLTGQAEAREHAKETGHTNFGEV
Procedure, shortened: as §1

Measured: log2 ratio of Biotin-Ahx-Ub-VS probe labelling

Chain of UniProt P51784 (P51784 whole entry): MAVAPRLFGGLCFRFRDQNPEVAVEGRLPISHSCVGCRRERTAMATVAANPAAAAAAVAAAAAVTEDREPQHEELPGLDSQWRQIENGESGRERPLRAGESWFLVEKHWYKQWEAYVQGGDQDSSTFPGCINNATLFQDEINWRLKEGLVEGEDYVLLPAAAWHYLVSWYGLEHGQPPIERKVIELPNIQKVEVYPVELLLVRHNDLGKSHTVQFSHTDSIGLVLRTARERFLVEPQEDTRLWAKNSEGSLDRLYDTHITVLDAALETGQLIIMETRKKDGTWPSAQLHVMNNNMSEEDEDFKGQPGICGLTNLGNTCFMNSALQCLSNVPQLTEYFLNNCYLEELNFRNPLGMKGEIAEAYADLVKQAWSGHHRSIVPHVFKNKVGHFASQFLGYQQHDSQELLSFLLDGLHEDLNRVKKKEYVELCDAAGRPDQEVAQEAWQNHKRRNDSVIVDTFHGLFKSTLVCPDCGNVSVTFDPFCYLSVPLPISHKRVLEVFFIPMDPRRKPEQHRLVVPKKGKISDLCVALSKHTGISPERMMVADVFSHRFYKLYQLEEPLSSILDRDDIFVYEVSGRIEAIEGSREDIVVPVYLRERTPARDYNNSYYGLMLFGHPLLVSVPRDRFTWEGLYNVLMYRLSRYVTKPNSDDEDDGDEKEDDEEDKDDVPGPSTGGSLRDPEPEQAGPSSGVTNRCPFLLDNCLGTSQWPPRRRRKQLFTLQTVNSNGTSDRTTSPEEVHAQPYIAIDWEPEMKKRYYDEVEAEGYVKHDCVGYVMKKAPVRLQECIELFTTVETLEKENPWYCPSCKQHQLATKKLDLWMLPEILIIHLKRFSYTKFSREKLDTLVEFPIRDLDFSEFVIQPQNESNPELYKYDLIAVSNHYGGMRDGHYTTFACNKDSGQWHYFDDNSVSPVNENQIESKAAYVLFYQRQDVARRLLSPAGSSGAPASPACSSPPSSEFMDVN
Chain of UniProt O00507 (O00507 whole entry): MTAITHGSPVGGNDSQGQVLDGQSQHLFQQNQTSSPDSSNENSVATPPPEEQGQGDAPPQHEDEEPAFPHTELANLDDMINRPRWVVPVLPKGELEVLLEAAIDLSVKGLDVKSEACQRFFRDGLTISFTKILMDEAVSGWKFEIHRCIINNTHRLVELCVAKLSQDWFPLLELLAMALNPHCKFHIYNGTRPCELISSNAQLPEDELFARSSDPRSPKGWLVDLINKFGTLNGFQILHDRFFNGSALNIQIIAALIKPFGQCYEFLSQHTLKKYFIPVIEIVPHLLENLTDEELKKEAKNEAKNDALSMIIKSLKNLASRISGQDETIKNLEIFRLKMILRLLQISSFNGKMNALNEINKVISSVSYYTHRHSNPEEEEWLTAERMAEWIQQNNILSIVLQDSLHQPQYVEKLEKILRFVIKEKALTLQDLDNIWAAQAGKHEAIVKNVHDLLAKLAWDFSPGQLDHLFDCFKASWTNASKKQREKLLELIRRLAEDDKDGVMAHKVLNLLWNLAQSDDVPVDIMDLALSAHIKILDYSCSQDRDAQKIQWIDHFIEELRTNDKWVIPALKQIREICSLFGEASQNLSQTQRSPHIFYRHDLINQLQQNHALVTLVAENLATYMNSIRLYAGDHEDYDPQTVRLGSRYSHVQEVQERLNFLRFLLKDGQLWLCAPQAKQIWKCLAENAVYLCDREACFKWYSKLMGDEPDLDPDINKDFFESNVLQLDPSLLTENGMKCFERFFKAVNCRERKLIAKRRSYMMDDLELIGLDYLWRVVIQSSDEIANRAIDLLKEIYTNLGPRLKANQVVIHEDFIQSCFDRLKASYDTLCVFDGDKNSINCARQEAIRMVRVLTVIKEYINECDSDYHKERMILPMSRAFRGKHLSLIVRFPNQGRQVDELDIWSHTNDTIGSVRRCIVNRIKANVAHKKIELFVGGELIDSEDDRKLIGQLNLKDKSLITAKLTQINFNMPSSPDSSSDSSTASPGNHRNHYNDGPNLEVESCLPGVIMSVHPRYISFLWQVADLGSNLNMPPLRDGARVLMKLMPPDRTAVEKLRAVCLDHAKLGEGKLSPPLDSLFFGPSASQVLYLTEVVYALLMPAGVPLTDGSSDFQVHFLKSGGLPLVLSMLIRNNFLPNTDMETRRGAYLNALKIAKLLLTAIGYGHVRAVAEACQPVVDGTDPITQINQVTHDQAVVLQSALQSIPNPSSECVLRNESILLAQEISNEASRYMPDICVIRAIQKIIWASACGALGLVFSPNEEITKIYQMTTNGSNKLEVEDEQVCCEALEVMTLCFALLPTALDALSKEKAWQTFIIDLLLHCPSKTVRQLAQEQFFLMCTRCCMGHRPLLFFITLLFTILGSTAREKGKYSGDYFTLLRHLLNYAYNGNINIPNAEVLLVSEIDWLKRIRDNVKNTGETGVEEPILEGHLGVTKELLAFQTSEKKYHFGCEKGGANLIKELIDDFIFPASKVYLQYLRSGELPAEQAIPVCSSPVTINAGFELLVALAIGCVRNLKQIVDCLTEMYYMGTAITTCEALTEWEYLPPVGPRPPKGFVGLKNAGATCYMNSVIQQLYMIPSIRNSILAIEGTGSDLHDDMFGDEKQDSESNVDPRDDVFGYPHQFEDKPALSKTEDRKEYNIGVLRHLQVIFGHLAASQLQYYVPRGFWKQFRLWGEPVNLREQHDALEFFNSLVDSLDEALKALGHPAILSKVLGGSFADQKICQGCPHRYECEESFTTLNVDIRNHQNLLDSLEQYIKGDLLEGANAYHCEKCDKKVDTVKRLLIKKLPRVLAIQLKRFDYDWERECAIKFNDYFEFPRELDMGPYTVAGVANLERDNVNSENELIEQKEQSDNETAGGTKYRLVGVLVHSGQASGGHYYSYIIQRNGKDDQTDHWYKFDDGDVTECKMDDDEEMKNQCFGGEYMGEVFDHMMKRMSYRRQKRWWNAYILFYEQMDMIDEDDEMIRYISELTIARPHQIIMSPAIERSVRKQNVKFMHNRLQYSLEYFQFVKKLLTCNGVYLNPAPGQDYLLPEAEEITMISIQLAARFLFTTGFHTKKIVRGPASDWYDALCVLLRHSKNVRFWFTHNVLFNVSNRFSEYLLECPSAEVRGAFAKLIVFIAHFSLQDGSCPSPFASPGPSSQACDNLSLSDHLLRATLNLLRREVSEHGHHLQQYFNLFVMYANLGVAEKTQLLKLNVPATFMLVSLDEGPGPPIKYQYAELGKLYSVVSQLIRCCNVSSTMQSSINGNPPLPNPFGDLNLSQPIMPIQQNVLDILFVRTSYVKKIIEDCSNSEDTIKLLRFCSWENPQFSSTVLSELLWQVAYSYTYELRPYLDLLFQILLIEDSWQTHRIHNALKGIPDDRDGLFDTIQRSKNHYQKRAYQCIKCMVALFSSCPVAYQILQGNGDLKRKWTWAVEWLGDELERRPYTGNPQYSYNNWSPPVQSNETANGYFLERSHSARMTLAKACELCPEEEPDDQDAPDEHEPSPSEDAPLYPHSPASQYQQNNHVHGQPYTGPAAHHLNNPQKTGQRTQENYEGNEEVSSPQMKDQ
Chain of UniProt O00487 (O00487 whole entry): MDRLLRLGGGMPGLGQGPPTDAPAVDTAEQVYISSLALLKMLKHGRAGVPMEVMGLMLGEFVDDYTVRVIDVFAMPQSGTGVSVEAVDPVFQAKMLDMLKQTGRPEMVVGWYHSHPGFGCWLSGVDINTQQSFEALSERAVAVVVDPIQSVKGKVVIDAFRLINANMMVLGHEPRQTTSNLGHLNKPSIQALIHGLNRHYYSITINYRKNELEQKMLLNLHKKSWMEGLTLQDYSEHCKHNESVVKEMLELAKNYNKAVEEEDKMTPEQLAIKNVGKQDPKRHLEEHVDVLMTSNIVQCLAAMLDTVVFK

Cl.O=C(CCl)NCCc1ncc(F)cc1F
inactive: USP9X -0.419 | UniProt O00487 -0.24 | UniProt O00507 0.000732 | UniProt P51784 -0.132 | UniProt Q5T2D3 -0.431 | UniProt Q8TE49 -0.85 | UniProt Q9P2H5 -0.675 | UniProt Q9UGI0 -0.786 | YOD1 -0.195
